Data taken from PubChem BioAssay (NCATS).
Records with an inconclusive call do not appear. Calls of active or inactive are those of the source. Unless noted, calls come from the whole dose curve; as a rule, active = well fitted curve in the direction sought with a large enough effect; inconclusive = small, poorly fitted or top-dose-only effect, or another doubt; inactive = no such curve, though single readings can be large; an effect the other way counts as inactive or inconclusive.

Assays:
[1] = qHTS to identify inhibitors of the type 1 interferon - major histocompatibility complex class I in skeletal muscle: primary screen against the NCATS Pharmaceutical Collection (AID 1347407);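 note: luminescence of HiBiT knocked into endogenous HLA-B as interferon-induced MHC class I level; % is set by controls: 0 for no effect and ±100 for the full control effect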
How it was run: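 Compounds […] were added to CRISPR-engineered HLA-B-HiBiT C25cl48 human myoblasts with 4.0 ng/ml IFN-beta. After 24 hrs at 37 C, cells were lysed and HiBiT luminescence measured.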

[2] = target: Protein phosphatase 1D (Homo sapiens) (UniProt O15297); test: RapidFire Mass Spectrometry qHTS Assay for Modulators of WT P53-Induced Phosphatase 1 (WIP1) (AID 1347424);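 note: series mostly up to about 63 µM; plate controls were DMSO wells for no effect and GSK830371 inhibitor control at 10 µM for full effect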
How it was run: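 RapidFire MS readout of dephosphorylated VEPPL-S-QETFS product, with 1 uM isotope-labelled peptide standard. Reaction: 10 nM WIP1, 2 uM phosphopeptide substrate, 5 min, room temperature, after 1 h compound preincubation; stopped with 0.5% formic acid.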

[3] = target: Protein phosphatase 1D (Homo sapiens) (UniProt O15297); test: Rhodamine-PBP qHTS Assay for Modulators of WT P53-Induced Phosphatase 1 (WIP1) (AID 1347425); note: % of control where 0% means no effect
How it was run: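 The read-out is the change in Rhodamine-PBP fluorescence (f1 - f0, ex 525/em 598 nm) as Pi is released, read each minute for 11 min. Final reaction: 5 nM WIP1, 10 uM phosphopeptide VEPPL-pS-QETFS, 10 uM Rh-PBP, 50 mM Tris-HCl pH 7.5, 30 mM MgCl2. Compound was preincubated with enzyme for 1 hour at room temperature.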

[4] = Primary qHTS for inhibitors of La Crosse Virus (LACV) - induced cell death in SH-SY5Y cells (AID 1508616);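 note: top concentration of the series differs between compounds; 0% = infected DMSO wells and 100% = uninfected DMSO wells; higher means more rescue of cells from virus-induced death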
How it was run: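 Cytopathicity rescue screen: compounds pinned onto SH-SY5Y cells, which are then infected with LACV (MOI 0.01) and held 6 days at 37C. Percent activity is scaled between infected DMSO control and uninfected DMSO control.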

[5] = target: Calcium and integrin-binding protein 1 (Homo sapiens) (UniProt Q99828); test: Primary qHTS for Identification of Calcium Integrin Binding Protein 1 (CIB1) Competitor (AID 1508620);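 note: GST tagged CIB1 binding a fluorescein labelled alphaIIb integrin peptide tracer; top concentration of the series differs between compounds; % is set by controls: 0 for no effect and ±100 for the full control effect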
How it was run: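 Fluorescence polarization competition: GST-tagged CIB1 (1 uM final) preincubated with compound 15 min at room temperature, then FITC-labelled alphaIIb peptide (100 nM final) added. After 15 min at room temperature, polarization read at Ex 480/Em 540.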

[6] = Primary qHTS for small molecule stabilizers of the endoplasmic reticulum resident proteome: Secreted ER Calcium Modulated Protein (SERCaMP) assay (AID 1508630); note: % is set by controls: 0 for no effect and ±100 for the full control effect
How it was run: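 The SH-SY5Y reporter protocol was run at 3 concentrations up to 38.3 uM (primary) or 11 concentrations (follow-up): 16 h compound, 100 nM thapsigargin for 4 h, then extracellular luciferase luminescence.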

[7] = A High-Content qHTS Against Drug Library for the Identification of Small Molecules that Inhibit DYT1 Early Onset Primary Dystonia-Associated Cell Pathology (AID 1645839; calls by dose curve; note: series mostly up to about 46 µM)
How it was run: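 Cells were seeded and left for 24 h, then dosed with compound alongside tetracycline induction of mutant EGFP-TorsinA. They were incubated for 48 h, fixed in 4% paraformaldehyde, permeabilized and imaged for mislocalization (%pathology) and cell count.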

Chain of Calcium and integrin-binding protein 1 (Homo sapiens) (Q99828 whole entry, looked up): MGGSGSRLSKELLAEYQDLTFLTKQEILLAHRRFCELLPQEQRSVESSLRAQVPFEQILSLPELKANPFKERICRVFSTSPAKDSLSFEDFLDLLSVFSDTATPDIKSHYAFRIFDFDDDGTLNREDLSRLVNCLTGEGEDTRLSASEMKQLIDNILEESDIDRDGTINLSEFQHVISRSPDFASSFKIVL
Chain of Protein phosphatase 1D (Homo sapiens) (O15297 whole entry, looked up): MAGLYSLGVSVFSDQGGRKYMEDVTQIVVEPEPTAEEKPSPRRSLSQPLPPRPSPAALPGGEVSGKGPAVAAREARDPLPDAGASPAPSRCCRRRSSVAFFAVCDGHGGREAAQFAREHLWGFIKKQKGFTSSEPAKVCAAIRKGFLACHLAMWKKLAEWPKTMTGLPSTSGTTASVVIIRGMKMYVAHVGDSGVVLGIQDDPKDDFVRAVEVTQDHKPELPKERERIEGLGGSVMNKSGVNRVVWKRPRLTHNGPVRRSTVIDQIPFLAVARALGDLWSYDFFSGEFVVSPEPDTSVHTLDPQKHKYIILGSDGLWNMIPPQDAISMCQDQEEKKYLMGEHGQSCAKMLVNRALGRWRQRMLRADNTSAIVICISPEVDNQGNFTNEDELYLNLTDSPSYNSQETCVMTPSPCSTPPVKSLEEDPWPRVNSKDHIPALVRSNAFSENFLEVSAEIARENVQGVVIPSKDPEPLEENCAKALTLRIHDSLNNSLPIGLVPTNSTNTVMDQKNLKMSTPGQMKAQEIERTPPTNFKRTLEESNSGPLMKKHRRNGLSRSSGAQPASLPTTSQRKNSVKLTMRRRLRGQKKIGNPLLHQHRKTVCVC

Cl/C(=C\n1cncn1)c1ccc(Cl)cc1Cl
inactive: Potency [1] | Potency [2] | outcome [3] | outcome [4] | Potency [5] | Potency [6] | Potency [7]

Cc1cc(C)cc(OCC2CNC(=O)O2)c1 (stereo not given)
inactive: Potency [1] | Potency [2] | outcome [3] | outcome [4] | Potency [5] | Potency [7]

CC(C)Nc1cccnc1N1CCN(C(=O)c2cc3cc(NS(C)(=O)=O)ccc3[nH]2)CC1
inactive: Potency [1] | Potency [2] | outcome [3] | outcome [4] | Potency [5] | Potency [7]

Cn1c(=O)c2[nH]c(Br)nc2n(C)c1=O
inactive: Potency [1] | Potency [2] | outcome [3] | outcome [4] | Potency [5] | Potency [7]

OCCOCCN1CCN(C2=Nc3ccccc3Sc3ccccc32)CC1
inactive: Potency [1] | Potency [2] | outcome [3] | outcome [4] | Potency [5] | Potency [7]

CCCCCCCCCCCCCC(=O)OC(C)C
inactive: Potency [1] | Potency [2] | outcome [3] | outcome [4] | Potency [5] | Potency [7]

c1ccc(-c2nc[nH]c2-c2ccccc2)cc1
inactive: Potency [1] | Potency [2] | outcome [3] | outcome [4] | Potency [5] | Potency [6] | Potency [7]

CCCCNC(=O)NS(=O)(=O)c1ccc(N)cc1
inactive: Potency [1] | Potency [2] | outcome [3] | outcome [4] | Potency [5] | Potency [7]

CCN(CC)CCNC(=O)COc1ccc(OC)cc1
inactive: Potency [1] | Potency [2] | outcome [3] | outcome [4] | Potency [5] | Potency [6] | Potency [7]

C[C@]12CCC(=O)C=C1C=C[C@@H]1[C@@H]2CC[C@@]2(C)[C@H]1CC[C@@]21CCC(=O)O1
inactive: Potency [1] | Potency [2] | outcome [3] | outcome [4] | Potency [5] | Potency [7]

Cc1nc(-c2ccc(Cl)cc2)oc1COC(C)(C)C(=O)O
inactive: Potency [1] | Potency [2] | outcome [3] | outcome [4] | Potency [5] | Potency [6] | Potency [7]

CO[C@]12C[C@@H](COC(=O)c3cncc(Br)c3)CN(C)[C@@H]1Cc1cn(C)c3cccc2c13
inactive: Potency [1] | Potency [2] | outcome [3] | outcome [4] | Potency [5] | Potency [7]

COc1ccc(CN(CCN(C)C)c2ncccn2)cc1
inactive: Potency [1] | Potency [2] | outcome [3] | outcome [4] | Potency [5] | Potency [7]

NS(=O)(=O)Cc1noc2ccccc12
inactive: Potency [1] | Potency [2] | outcome [3] | outcome [4] | Potency [5] | Potency [6] | Potency [7]

C/C=C/c1ccc(O)c(OC)c1
inactive: Potency [1] | Potency [2] | outcome [3] | outcome [4] | Potency [5] | Potency [7]

N[C@H](C(=O)O)[C@@H](O)c1ccc(O)c(O)c1
inactive: Potency [1] | Potency [2] | outcome [3] | outcome [4] | Potency [5] | Potency [7]

CCOc1ccccc1C(N)=O
inactive: Potency [1] | Potency [2] | outcome [3] | outcome [4] | Potency [5] | Potency [7]

CCN(CC)CCNC(=O)c1cc(Br)c(N)cc1OC
inactive: Potency [1] | Potency [2] | outcome [3] | outcome [4] | Potency [5] | Potency [7]

Nc1nc(N)c(-c2ccccc2)s1
inactive: Potency [1] | Potency [2] | outcome [3] | outcome [4] | Potency [5] | Potency [6] | Potency [7]

C[N+]12CCC(CC1)C(OC(=O)C(O)(c1ccccc1)c1ccccc1)C2 (stereo not given)
inactive: Potency [1] | Potency [2] | outcome [3] | outcome [4] | Potency [5] | Potency [7]

CCN[C@@H]1C[C@H](N)[C@@H](OC2OC(CN)=CCC2N)[C@H](O)[C@H]1O[C@H]1OC[C@](C)(O)[C@H](NC)[C@H]1O (stereo not given in full)
inactive: activity change, negative = inhibition [1] 4.01% [at 0.727 µM] | activity change, negative = inhibition [2] -11.3% [at 0.505 µM] | activity change, negative = inhibition [3] -2.47% [at 0.575 µM] | activity change [4] -7.05% [at 0.0343 µM] | activity change, negative = inhibition [5] 1.28% [at 1.07 µM] | activity change, negative = inhibition [6] -24.8% [at 0.478 µM] | % pathology change, negative = correction [7] 3.5% [at 0.369 µM]

CCN(CC)CCOC(=O)C1(c2ccccc2)CCCC1
inactive: Potency [1] | Potency [2] | outcome [3] | outcome [4] | Potency [5] | Potency [7]

Cc1cccc(C)c1NC(=O)CN1CCCCCC1
inactive: Potency [1] | Potency [2] | outcome [3] | outcome [4] | Potency [5] | Potency [6] | Potency [7]

O=C(Nc1cccc(C2=NCCN2)c1)Nc1cccc(C2=NCCN2)c1
inactive: Potency [1] | Potency [2] | outcome [3] | outcome [4] | Potency [5] | Potency [7]

CN1CCN(c2cc3c(cc2F)c(=O)c(C(=O)O)cn3-c2ccc(F)cc2)CC1
inactive: Potency [1] | Potency [2] | outcome [3] | outcome [4] | Potency [5] | Potency [7]

CCNC(=O)/C=C/c1cccc(Br)c1
inactive: Potency [1] | Potency [2] | outcome [3] | outcome [4] | Potency [5] | Potency [7]

FC(F)(F)C(F)(F)C(F)(F)C(F)(F)C(F)(F)C(F)(F)C(F)(F)C(F)(F)Br
inactive: Potency [1] | Potency [2] | outcome [3] | outcome [4] | Potency [5] | Potency [7]
